G9a inh: qHTS Assay for Inhibitors of Histone Lysine Methyltransferase G9a | G9a H3K9 monomethylation, AlphaScreen, 2 h | Potency, µM (top dose mostly 102 µM), most hits filed as inhibitors | 350,000 tested, 8.8% active | AID 504332, 2011; also: nearly all actives have a fitted effect of over 75% in size
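G9a (20 nM) preincubated 15 min RT with compounds, then 500 nM biotinylated H3K9 peptide and 20 uM SAM added; 2 h RT reaction. Monomethyl-H3K9 product detected by AlphaScreen with anti-H3K9me1 antibody, streptavidin donor and anti-rabbit IgG acceptor beads.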
HP1b binding inh: HTS for Inhibitors of HP1-beta Chromodomain Interactions with Methylated Histone Tails. Chromobox protein homolog 1 (Homo sapiens), P83916. AlphaScreen HP1-beta / biotin-H3K9me3 peptide binding. Potency, µM (highest dose often 114 µM), actives largely listed as inhibitors. 390,000 tested, 0.56% active. AID 540317, 2011; also: nearly all actives have a fitted effect of over 70% in size
Target sequence (P83916 whole entry, looked up): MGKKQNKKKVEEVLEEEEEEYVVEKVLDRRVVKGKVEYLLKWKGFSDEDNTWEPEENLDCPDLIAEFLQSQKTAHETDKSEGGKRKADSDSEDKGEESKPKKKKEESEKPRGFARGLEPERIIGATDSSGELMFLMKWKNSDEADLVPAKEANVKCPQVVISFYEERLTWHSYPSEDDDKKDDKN
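HP1-beta protein (50 nM final) preincubated 30 min at room temperature with biotinylated H3(1-18)K9me3 peptide (50 nM) in PBS pH 7.4, 0.01% Tween-20, then compound added for 30 min. AlphaScreen streptavidin donor/nickel chelate acceptor beads (10 ug/mL final), 30 min dark, luminescence read.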
L3MBTL1 block: qHTS Assay for the Inhibitors of L3MBTL1; AlphaScreen L3MBTL1–H3K9me1 peptide binding; Potency, µM (titrated, usually from 57.1 µM), most hits filed as inhibitors; 230,000 tested, 0.66% active; AID 485360, 2010; also: nearly all actives have a fitted effect of over 60% in size
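AlphaScreen assay: L3MBTL1 (50 nM final) was preincubated 30 min at room temperature with biotinylated H3(1-15)K9me1 peptide (75 nM final), then 30 min with library compounds; streptavidin donor and nickel chelate acceptor beads (10 ug/mL final) added, 30 min dark.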
JMJD2A Tudor inh: qHTS Assay for Inhibitors of JMJD2A-Tudor Domain. Lysine-specific demethylase 4A (Homo sapiens), O75164. AlphaScreen JMJD2A-Tudor / H3K4me3 peptide binding. Potency, µM (top dose mostly 114 µM), usual class: inhibitors. 390,000 tested, 4.4% active; also: nearly all actives have a fitted effect of over 50% in size
BAZ2B block: qHTS Assay for Inhibitors of BAZ2B; AlphaScreen BAZ2B-H3K14Ac peptide displacement; Potency, µM (highest dose often 114 µM), most hits filed as inhibitors; 360,000 tested, 4.4% active; also: nearly all actives have a fitted effect of over 60% in size
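AlphaScreen luminescence quantifies BAZ2B engagement of H3K14Ac peptide; the protein and biotinylated peptide are both at 50 nM final, buffer PBS pH 7.4 with 0.01% Tween-20, all steps at room temperature.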
PI5P4K alpha inh: qHTS for Inhibitors of phosphatidylinositol 5-phosphate 4-kinase (PI5P4K). Phosphatidylinositol 5-phosphate 4-kinase type-2 alpha (Homo sapiens), P48426. PI5P4Kalpha enzyme, ADP-Glo luminescence, 60 min; hits give low values. max response, %. 330,000 tested, 1.2% active. AID 652105, 2013; active = max response of -50% or lower; inconclusive = between -30% and -50%; inactive = -30% or higher; also: value at the top dose of about 77 µM
Target sequence (P48426 whole entry, looked up): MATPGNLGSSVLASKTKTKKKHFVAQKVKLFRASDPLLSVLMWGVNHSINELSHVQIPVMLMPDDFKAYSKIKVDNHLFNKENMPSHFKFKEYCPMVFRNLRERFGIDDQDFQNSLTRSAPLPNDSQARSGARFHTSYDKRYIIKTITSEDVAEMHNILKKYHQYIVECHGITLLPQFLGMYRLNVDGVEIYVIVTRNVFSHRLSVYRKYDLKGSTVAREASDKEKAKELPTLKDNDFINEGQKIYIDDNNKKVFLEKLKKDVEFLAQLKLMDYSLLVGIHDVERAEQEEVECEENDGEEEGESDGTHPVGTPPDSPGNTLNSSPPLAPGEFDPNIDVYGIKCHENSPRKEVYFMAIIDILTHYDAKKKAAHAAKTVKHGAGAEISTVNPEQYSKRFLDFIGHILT
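Luminescence from ADP-Glo served as readout of PI5P4Kalpha activity in a qHTS format. Reaction: enzyme, substrate, compound, ATP at 5 microM final, 60 min at RT.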
Hits are given with their value; 0 = inactive; ? = inconclusive; - = no result shown; [ ] = another dose, or the depositor's remark. This is a sample that favours compounds with a hit; in the whole collection about 11% have one here. Unless noted, calls follow the shape of the dose curve; as a rule, active = well fitted inhibition curve with a large enough effect; inconclusive = small, poorly fitted or top-dose-only effect; inactive = no such curve, though single readings can be large or run the other way.

SMILES | G9a inh | HP1b binding inh | L3MBTL1 block | JMJD2A Tudor inh | BAZ2B block | PI5P4K alpha inh
CCOc1ccc(-n2nc3cc(C)c(N)cc3n2)cc1 | - | 0 | 0 | 0 | ? | 0
COc1ccc(OCC(=O)NCC2(N3CCN(C)CC3)CCCCC2)cc1 | 0 | 0 | - | 0 | 0 | -
CN1C(=O)NC(c2ccccc2[N+](=O)[O-])C2=C1CCCC2=O (centres undefined) | 45µM | 0 | - | 0 | 0 | 0
CCNC(=S)NCCN1CCOCC1 | 0 | 0 | 0 | 0 | 0 | 0
CC(C)c1ccc(N2C(=O)C(Cl)=C(N3CCOCC3)C2=O)cc1 | 0 | 0 | - | 0 | 0 | 0
COc1ccc2c(c1)CC/C(=C\C=C\c1ccccc1OC)C2=O | 7.9µM | 0 | 0 | 0 | 0 | 0
O=C(CSc1ccc(Cl)cc1)NCC1CCCO1 (centres undefined) | 0 | 0 | - | 0 | 0 | 0
COc1ccc(-c2cn3cccnc3n2)cc1NC(=O)Cc1ccccc1 | 0 | 0 | - | 0 | 0 | -
Cc1cccc(N2CCN(C(=O)Cn3ncc4c5ccccc5n(C)c4c3=O)CC2)c1C | 0 | 0 | - | 0 | 0 | -
COc1cc(C2NCC(c3ccc(Cl)cc3Cl)c3c2[nH]c2ccccc32)cc(OC)c1OC (centres undefined) | 0 | ? | 0 | 45µM | 35µM | 0
O=C(CSc1nc2c([nH]c3ccccc32)c(=O)n1-c1ccc(Cl)cc1)NCc1ccccc1 | 0 | 0 | - | 0 | 0 | -
COc1ccc(CN2CCNC(=O)C2CC(=O)NC2CCCC2)cc1OC (centres undefined) | 71µM | 0 | - | ? | 0 | 0
C=CCn1c(Cc2cccs2)nnc1SCC(=O)c1ccc(F)cc1 | 40µM | 0 | 0 | 56µM | 0 | 0
Cc1ccc(F)cc1N=Cc1c(O)c2ccccc2oc1=O | 79µM | 0 | - | 0 | 0 | 0
O=C(COc1ccc(Cl)cc1)Nc1ccc(C(=O)O)cc1NC(=O)COc1ccc(Cl)cc1 | 0 | 0 | - | 0 | 50µM | 0
CC(=O)Nc1scc(-c2ccccc2)[n+]1-c1ccc(C)cc1 | 50µM | 0 | - | 0 | ? | 0
Cc1cnc(C(=O)OCC(=O)c2cccc3ccccc23)cn1 | 45µM | 0 | 0 | 0 | 0 | 0
CC(C)NC(=O)C1(C)CN(S(C)(=O)=O)CC(=O)N1Cc1cccs1 (centres undefined) | - | - | - | - | - | 0
N#C/C(=C\c1ccco1)c1nc2ccccc2s1 | 8.9µM | 0 | 0 | 0 | ? | 0
C=C1C2=CC(=O)OC(c3ccoc3)[C@]2(C)CCC1[C@]1(C)C=CC(=O)C(C)(C)C1CC(=O)OC (some centres undefined) | 0[2.33 µM] | - | - | - | - | -
O=C(CN1C2=NCCCN2c2ccccc21)c1ccc([N+](=O)[O-])cc1 | 39.8µM | 0 | 0 | 0 | 0 | 0
O=C(N/N=C/c1cc(Cl)ccc1O)c1ccccc1Br | 0 | 0 | - | 79µM | ? | 0
COC(=O)CN1C(=O)[C@@H]2[C@H](C1=O)[C@@H]1CC(C(=O)OC)=C[C@@H](C(=O)OC)C3C1=C(C(=O)[C@]3(C)NC(=O)c1ccccc1)[C@@H]2C (some centres undefined) | - | 0 | - | 0 | - | -
CCCC(=O)Nc1ccc(N2CCOCC2)cc1 | 0[12.7 µM] | 0 | 0[11.4 µM] | 0[11.4 µM] | 0 | 0
CCOCCCn1c(SCC(=O)Nc2ccc(OC)cc2)nc2ccccc2c1=O | 31.6µM | 0 | 0 | 0 | 0 | 0
SMILES | G9a inh | HP1b binding inh | L3MBTL1 block | JMJD2A Tudor inh | BAZ2B block | PI5P4K alpha inh
Cc1c(N=C2NN=C(c3ccc(Cl)cc3)CS2)c(=O)n(-c2ccccc2)n1C | 10µM | 0 | - | 0 | 0 | ?
O=C(N/N=C/c1cccc([N+](=O)[O-])c1O)C(O)(c1ccccc1)c1ccccc1 | - | 0 | 0 | ? | 0 | 0
Cc1ccc(-n2nc3ccc(NC(=O)C(C)C)cc3n2)cc1 | 12.6µM | 0 | 0 | 0 | ? | 0
Cc1ccc(S(=O)(=O)Nc2c(Cl)c(Cl)c(O)c3ccccc23)cc1 | 1.3µM | - | 0 | - | 45µM | -
COc1ccc2c(c1)c1c(c(=O)n(-c3ccccc3C)c(=O)n1CC(N)=O)n2C | 0 | 0 | - | 0 | 0 | -
O=c1c(-n2cncn2)c[nH]n1-c1cccc(Cl)n1 | ? | ? | - | 50µM | 50µM | 0
CNCCCOc1ccc(C)cc1Br | ? | ? | - | 3.2µM | 56µM | 0
COc1ccc(/C=N/n2cnn(Cc3ccccc3Cl)c2=S)cc1 | 28µM | ? | 0 | 0 | 0 | 0
CCOC(=O)c1sc(/N=C/c2ccc(O)cc2O)cc1C | 22µM | 0 | 0 | ? | 0 | 0
Cc1cc(C)n2c(NC3CCCCC3)c(-c3ccccn3)nc2n1 | - | - | - | - | - | 0
O=C(O)CSc1ccnc2cc(Cl)ccc12 | 56.2µM | 0 | - | 0 | 0 | 0
COc1ccc2c(c1)CCc1sc(NC(=O)c3ccco3)nc1-2 | 40µM | 0 | - | 0 | 0 | 0
CCOC(=O)c1nn(-c2ccc(OC)cc2)c(=O)c2c(NC(=O)Cc3ccccc3)scc12 | - | - | - | 0 | - | -
S=C1NCN(Cc2ccco2)CN1 | 0 | 0 | 0 | 0 | 0 | 0
CCOc1ccc(-c2nc(C#N)c(N3CCN(Cc4ccccc4)CC3)o2)cc1 | 10µM | ? | - | ? | ? | 0
COc1ccc(C2=CSC3=NCCN23)cc1F | 28µM | 0 | 0 | 0 | 0 | 0
CCN1CCCC1CNCC(O)COc1ccc(C(C)(C)C)cc1C (centres undefined) | ? | 0 | 0 | 1.6µM | ? | 0
CCCCn1c(SCn2nnc3ccccc3c2=O)nc2cc(S(N)(=O)=O)ccc21 | ? | 0 | - | 0 | 0 | -
